High-throughput results (PubChem)
Shown are actives, neighbours in structure and some others; about 3.5% of the full set was active somewhere.
Mcl-1 Bim block = human Bim-Mcl-1 interaction inhibition; Q07820; actives 0.1% (n = 190,000); Bead-based flow cytometry, Bim peptide-Mcl-1 binding; AID 1009; inhibition, % at 10 µM; in the data active = inhibition above about 40%
eIF4E-4G inh = blocks eIF4E binding to eIF4G; actives 0.37% (n = 220,000); inhibition, % at 21.7 µM; TR-FRET eIF4E-eIF4GI(517-606) binding, 2 h; P63073+Q04637;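 active = inhibition above about 30%, limit read from the data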
Target sequence (P63073 whole entry, looked up): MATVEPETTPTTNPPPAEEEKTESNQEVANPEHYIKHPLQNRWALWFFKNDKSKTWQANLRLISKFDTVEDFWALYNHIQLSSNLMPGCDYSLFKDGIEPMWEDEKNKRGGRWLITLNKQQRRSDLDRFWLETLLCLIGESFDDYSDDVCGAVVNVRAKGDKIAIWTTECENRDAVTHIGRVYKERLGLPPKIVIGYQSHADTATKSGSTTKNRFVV
Target sequence (Q04637 whole entry, looked up): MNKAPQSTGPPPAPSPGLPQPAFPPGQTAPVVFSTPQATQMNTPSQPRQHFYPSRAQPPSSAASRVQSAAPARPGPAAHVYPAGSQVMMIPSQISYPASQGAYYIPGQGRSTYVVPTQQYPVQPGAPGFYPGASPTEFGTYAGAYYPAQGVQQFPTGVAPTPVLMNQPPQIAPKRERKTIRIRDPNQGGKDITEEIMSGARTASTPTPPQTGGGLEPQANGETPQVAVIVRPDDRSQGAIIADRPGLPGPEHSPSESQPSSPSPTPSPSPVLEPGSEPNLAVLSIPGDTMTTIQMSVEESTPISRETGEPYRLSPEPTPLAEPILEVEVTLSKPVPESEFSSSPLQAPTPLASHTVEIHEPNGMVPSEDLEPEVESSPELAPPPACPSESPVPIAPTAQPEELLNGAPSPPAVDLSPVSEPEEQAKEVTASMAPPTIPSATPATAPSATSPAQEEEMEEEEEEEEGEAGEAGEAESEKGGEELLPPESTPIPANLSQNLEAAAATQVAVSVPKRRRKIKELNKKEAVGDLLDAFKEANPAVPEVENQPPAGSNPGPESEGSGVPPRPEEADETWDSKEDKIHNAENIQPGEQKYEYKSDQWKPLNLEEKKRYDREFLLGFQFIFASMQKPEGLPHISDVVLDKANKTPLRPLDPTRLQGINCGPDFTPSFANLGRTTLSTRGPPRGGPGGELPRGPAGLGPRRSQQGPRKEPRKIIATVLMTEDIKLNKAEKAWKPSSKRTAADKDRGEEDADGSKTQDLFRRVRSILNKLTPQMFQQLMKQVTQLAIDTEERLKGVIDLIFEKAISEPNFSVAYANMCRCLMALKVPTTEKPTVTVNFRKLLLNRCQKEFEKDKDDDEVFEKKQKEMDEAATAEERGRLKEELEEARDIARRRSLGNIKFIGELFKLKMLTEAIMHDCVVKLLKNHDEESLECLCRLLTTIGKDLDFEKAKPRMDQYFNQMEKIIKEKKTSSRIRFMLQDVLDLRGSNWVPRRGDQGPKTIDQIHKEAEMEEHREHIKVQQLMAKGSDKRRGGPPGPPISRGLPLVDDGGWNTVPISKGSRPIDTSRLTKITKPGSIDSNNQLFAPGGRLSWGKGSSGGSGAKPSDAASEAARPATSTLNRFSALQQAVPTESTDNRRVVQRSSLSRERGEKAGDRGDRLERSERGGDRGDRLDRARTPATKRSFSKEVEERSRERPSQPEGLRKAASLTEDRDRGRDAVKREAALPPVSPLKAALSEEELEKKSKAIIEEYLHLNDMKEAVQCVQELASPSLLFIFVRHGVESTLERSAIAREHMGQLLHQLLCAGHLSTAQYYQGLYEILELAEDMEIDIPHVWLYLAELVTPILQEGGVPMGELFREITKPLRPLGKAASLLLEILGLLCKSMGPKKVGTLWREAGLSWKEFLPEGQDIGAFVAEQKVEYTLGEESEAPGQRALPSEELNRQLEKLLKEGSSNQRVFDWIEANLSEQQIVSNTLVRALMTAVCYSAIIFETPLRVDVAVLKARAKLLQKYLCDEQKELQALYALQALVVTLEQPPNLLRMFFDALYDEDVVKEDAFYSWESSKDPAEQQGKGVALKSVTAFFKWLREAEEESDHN
Hck Nef HTS = blocks Nef-activated human Hck kinase. P08631. Recombinant Hck-YEEI plus Nef, Z-Lyte FRET kinase assay. inhibition, % at 20 µM. actives 0.68% (n = 220,000). AID 463187;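 active = Hck-Nef kinase inhibition above about 50%, limit read from the data; inactive = inhibition below that limit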
Mcl1 Noxa PPI = Mcl-1/Noxa interaction inhibition. Q07820. TR-FRET Mcl-1/Noxa peptide binding, 2 h. inhibition, % at 21.7 µM. actives 1.5% (n = 220,000);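 active = compounds that cut the protein-peptide binding signal by more than 50% relative to plate controls in a single-dose test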;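 note: His-tagged Mcl-1 with rhodamine Noxa BH3 peptide and terbium anti-His antibody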
14-3-3 Bad inh = disrupts binding of bovine 14-3-3 zeta to phospho-Bad peptide; inhibition, % at 21.7 µM; AID 781; P63103; TR-FRET 14-3-3zeta/Dy647-pBad peptide displacement, 1 h; actives 0.71% (n = 220,000);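 active = inhibition above about 70%, limit read from the data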
Mcl1-Bid inh = Mcl-1/Bid interaction inhibition. actives 0.97% (n = 220,000). TR-FRET Mcl-1/Bid-Dy647 peptide binding, 1536-well. inhibition, % at 21.7 µM;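 active = compounds that cut the binding signal by more than half at the single screening dose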;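 note: His-tagged Mcl-1 with europium anti-His antibody binding Bid BH3 peptide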
Of the large screens only hits and unclear results are named; the others gave an inactive call; [ ] = dose if it differs, or a comment.

CCOC(=O)C1(CCC(C)C)CC(CSc2nc3ccccc3[nH]2)OC1=O (stereo not drawn)	none
O=C(/C=C/c1ccc(Cl)cc1Cl)c1ccc[nH]1	none
C=CCc1cc(C)ccc1OCCn1ccnc1	14-3-3 Bad inh 72
Cc1ccc(/C=C2\SC(N3CCCC3)=NC2=O)cc1	none
CCOC(=O)c1cc(C)[nH]c(=S)c1C#N	Mcl1 Noxa PPI 72
Cc1ccc(-c2cc(C(=O)Nc3nccs3)c3ccccc3n2)o1	Mcl1 Noxa PPI 67
CCN(CC)S(=O)(=O)N1CCN(S(=O)(=O)N2CCOCC2)CC1	none
CCOc1cc(C=C2C(=O)c3ccccc3C2=O)ccc1OCC(=O)Nc1ccc(C)cc1	Mcl1-Bid inh 86
COc1ccc2c(c1)S/C(=C\C(=O)c1ccncc1)N2C	Mcl1 Noxa PPI 66
CC(NCc1ccc(N(C)C)cc1)C1CC2CCC1C2 (stereo not drawn)	14-3-3 Bad inh 77.8
CCN(CC)c1ccc(NC(=O)Cn2cc3c(n2)CCC(C)C3)c(C)c1 (stereo not drawn)	Mcl1 Noxa PPI 61
CCNc1ccc(Br)cc(C(=O)/C=C/c2c(Cl)cccc2Cl)c1=O	Mcl1 Noxa PPI 102, 14-3-3 Bad inh 83[fluorescence artefact?]
O=C(N/N=C/C(Br)=C\c1ccccc1)c1ccco1	Mcl1-Bid inh 74 (no result: Mcl-1 Bim block)
COc1cc(OC)c(OC)cc1/C=N/Nc1ncnc2c1[nH]c1ccccc12	Hck Nef HTS 53
COc1ccc(-c2ccc3c(n2)sc2c(=O)[nH]c(=O)[nH]c23)cc1OC	Mcl1 Noxa PPI 84
COC(=O)c1ccccc1NC(=O)CCS(=O)(=O)c1ccc(Br)cc1	14-3-3 Bad inh 81
O=C(CN1C(=O)CSc2ccccc21)N/N=C/c1ccco1	none (no result: Mcl-1 Bim block)
CNc1ccc(Br)cc(C(=O)/C=C/c2cccc(OC)c2)c1=O	Mcl1 Noxa PPI 81
COc1ccc2[nH]c(N=Nc3ccccc3C)c(O)c2c1	none
CC1(C)Cc2c(c(-c3ccco3)nc3sc4c(NCCCO)ncnc4c23)CO1	none (no result: Mcl-1 Bim block)
COc1ccc2ccccc2c1CN1CCN(Cc2ccccc2)CC1	14-3-3 Bad inh 91.2
O=C(NC1CCCCC1)N1CCN(c2ncccn2)CC1	none
CC(=O)/C(C#N)=C1\NC(=O)C(Cc2cc(Cl)ccc2Cl)S1 (stereo not drawn)	none (no result: Mcl-1 Bim block)
CC(c1ccco1)N(C(=O)c1ccccc1NS(=O)(=O)c1ccc(Cl)c([N+](=O)[O-])c1)c1ccccn1 (stereo not drawn)	none
COC(=O)C1=NNC2(C)C(=O)N(c3ccc(C)cc3)C(=O)C12 (stereo not drawn)	none (no result: Mcl-1 Bim block)
Cc1cccn2c(=O)c3cc(C(=O)NC(C)c4ccccc4)c(=N)n(CCCn4ccnc4)c3nc12 (stereo not drawn)	Hck Nef HTS active (not shown: Mcl-1 Bim block)
CCCn1c(=N)c(C(=O)NC2CCCC2)cc2c(=O)n3cccc(C)c3nc21	Hck Nef HTS 187.3
COc1ccccc1CNC(=O)C1(c2ccc(Cl)cc2)CC1	none
O=S(=O)(CCN1CCN(C(c2ccccc2)c2ccccc2)CC1)C(F)(F)F	none
CSc1nc(SCC(=O)O)c2sc3nc(-c4ccccc4)c4c(c3c2n1)CCC4	eIF4E-4G inh 57, 14-3-3 Bad inh 87, Mcl1-Bid inh 90 (no result: Mcl-1 Bim block)
NC(=O)NOCc1cccc(Cl)c1	none
O=C(c1cc([N+](=O)[O-])ccc1Cl)N1c2ccccc2Sc2ccccc21	none
O=C(/C=C/Nc1cccc(F)c1)c1ccco1	Mcl1-Bid inh 87
COc1ccccc1NC(=O)c1ccc(NC(=O)c2cc3c(s2)CCC3)cc1	eIF4E-4G inh 41, 14-3-3 Bad inh 79[fluorescence artefact?]
O=C(NCc1ccccc1)c1sc(=S)n2c1[nH]c(=O)c1ccccc12	Mcl1 Noxa PPI 51.6
Cc1noc(C)c1COc1ccc(C(=O)Nc2cccnc2)cc1	Mcl1 Noxa PPI 53.3, 14-3-3 Bad inh 78.7
CCCc1nc(SCC(=O)NNC(=O)c2ccc(OC)cc2)c2ccccc2n1	14-3-3 Bad inh 98
O=C(NCCc1c[nH]c2ccccc12)C(=O)NCC1OCCCN1S(=O)(=O)c1cccs1 (stereo not drawn)	none
Cc1cccn2c(=O)c3cc(C(=O)NCc4ccco4)c(=N)n(CCc4ccccc4)c3nc12	Mcl1 Noxa PPI 80 (no result: Mcl-1 Bim block)
Cc1cccn2c(=O)c3cc(C(=O)NC4CCCC4)c(=N)n(C4CCCC4)c3nc12	Hck Nef HTS 66
CS(=O)(=O)N1CCc2cc(C(=O)N3CCCC3)ccc21	none
Cc1ccc(O)c(NC(=O)c2noc3c2CCc2ccccc2-3)c1	none
COc1cc(OC)c(OC)cc1/C=N/Nc1nc2ccccc2[nH]1	none (no result: Mcl-1 Bim block)
Cc1ccc(/C=C/c2nc3ccccc3s2)s1	14-3-3 Bad inh 77.5
O=C(NNC(=O)C1CCCN(c2ncccn2)C1)c1ccncc1 (stereo not drawn)	none
CCOc1cc(/C=C2/NC(=O)N(CC(=O)Nc3cccc(C)c3)C2=O)ccc1OCC(N)=O	Mcl1 Noxa PPI 59
CCN(CC)c1ccc(NC(=O)COC(=O)CCC(=O)c2ccc(F)cc2)cc1	Mcl1 Noxa PPI 70.3
O=C(CNC(=O)C(c1ccccc1)c1ccccc1)N/N=C/c1cccnc1	Mcl1 Noxa PPI 95.5 (no result: Mcl-1 Bim block)
CC1(C)Cc2c(sc3nc(NCCN4CCOCC4)n4ncnc4c23)CO1	eIF4E-4G inh 61
CN1CCN(CCCNC(=O)Cn2ncc3c4ccccc4n(C)c3c2=O)CC1	none
CCC(=O)NC(Nc1nc(C)cs1)(C(=O)OC)C(F)(F)F (stereo not drawn)	none
COC(=O)c1c(NC(=O)COC(=O)[C@@H](NS(=O)(=O)c2ccc(C)cc2)C(C)C)sc2c1CCC2	none
CNC(=O)COC(=O)c1ccc(Cl)c(S(N)(=O)=O)c1	none (no result: Mcl-1 Bim block)
COC1=C/C(=C/c2c(N)n3c(nc2=O)sc2cc(S(C)(=O)=O)ccc23)C=CC1=O	Mcl1 Noxa PPI 54 (no result: Mcl-1 Bim block)
Cc1cc(-c2nc3c4c5c(sc4[nH]c(=O)n3n2)CCC5)c(C)o1	Mcl1 Noxa PPI 101, Mcl1-Bid inh 73
O=S(=O)(c1ccccc1F)N1CCN(Cc2nc3ccccc3[nH]2)CC1	14-3-3 Bad inh 82, Mcl1-Bid inh 79
CCOc1ccc2nc(SCC(=O)N3c4ccccc4Sc4ccccc43)c(C#N)cc2c1	Mcl-1 Bim block 42.0
COc1ccc2c(c1)nc(SCC(=O)C(C)(C)C)n2C	14-3-3 Bad inh 73.0
O=C(O)c1ccc(NC2=C/C(=N/S(=O)(=O)c3ccccc3)c3ccccc3C2=O)cc1	Mcl1 Noxa PPI 93.4
Cc1cccn2c(=O)c3cc(C(=O)NC4CCCCC4)c(=N)n(CCN4CCOCC4)c3nc12	none (no result: Mcl-1 Bim block)
Cc1ccccc1NC(=O)CSc1nc2ccccc2c2nc(CCn3cncc3C)nn12	none
Cc1ccc2oc(-c3ccc(C)c(NC(=S)NC(=O)c4cccs4)c3)nc2c1	Mcl1-Bid inh 53
CCCCOc1ccc(C(=O)NCCC(=O)NCCCC(=O)OCC)cc1	Mcl1-Bid inh 94 (no result: Mcl-1 Bim block)
O=C(CSCC(=O)Nc1ccc2ccccc2c1)NCc1ccccc1	eIF4E-4G inh 37
